PubChem BioAssay AID1779 (Sanford-Burnham Center for Chemical Genomics, 2009)
The whole screen tested about 290,000 compounds, of which about 160 (0.055%) were called active. The sample holds actives, similar compounds and a random draw of the others, so the mix is not that of the screen. Values without a mark were called inactive. No stated cut-off is given here; in the data, active means inhibition above about 50%; inactive means the rest.

What follows are compounds tested against Tyrosine-protein phosphatase non-receptor type 22 (Homo sapiens) (UniProt Q9Y2R2) (assay: inhibitors of LYP phosphatase, biochemical, fluorescence intensity, uHTS (AID 1779;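 further: plate controls were vehicle with enzyme for no effect and no enzyme for full effect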)). Conditions: recombinant LYP phosphatase, at 11.5 µM, hits give high values.
Tyrosine-protein phosphatase non-receptor type 22 (Homo sapiens), sequence (Q9Y2R2 whole entry, looked up): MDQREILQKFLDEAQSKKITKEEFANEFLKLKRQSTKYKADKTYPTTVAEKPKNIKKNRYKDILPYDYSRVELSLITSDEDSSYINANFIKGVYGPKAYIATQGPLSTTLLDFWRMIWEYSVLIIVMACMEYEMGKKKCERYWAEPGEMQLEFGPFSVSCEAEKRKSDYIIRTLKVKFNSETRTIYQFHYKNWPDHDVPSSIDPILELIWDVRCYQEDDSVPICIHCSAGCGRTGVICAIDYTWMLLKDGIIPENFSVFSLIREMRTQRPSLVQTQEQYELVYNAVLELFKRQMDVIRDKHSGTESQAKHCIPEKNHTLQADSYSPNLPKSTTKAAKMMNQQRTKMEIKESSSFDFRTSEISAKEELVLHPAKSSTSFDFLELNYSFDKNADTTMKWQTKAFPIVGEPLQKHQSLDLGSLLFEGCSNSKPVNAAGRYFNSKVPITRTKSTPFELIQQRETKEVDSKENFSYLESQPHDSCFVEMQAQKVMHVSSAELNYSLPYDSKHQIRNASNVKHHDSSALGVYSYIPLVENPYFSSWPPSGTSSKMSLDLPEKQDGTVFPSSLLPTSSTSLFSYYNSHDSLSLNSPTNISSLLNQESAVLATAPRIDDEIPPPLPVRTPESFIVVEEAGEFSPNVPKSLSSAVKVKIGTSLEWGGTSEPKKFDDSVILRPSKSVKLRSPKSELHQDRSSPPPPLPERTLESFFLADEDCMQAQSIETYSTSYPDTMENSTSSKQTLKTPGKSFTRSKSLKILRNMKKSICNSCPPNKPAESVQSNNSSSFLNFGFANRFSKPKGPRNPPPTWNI
Work on `COc1ccc2[nH]c(C)c(CCNC(=S)Nc3ccccc3C)c2c1` yielded an inhibition of 0.8%.
`CCOC(=O)c1ccc(-c2ccc3c(=O)c4ccccc4n(C)c3c2)cc1F` gave an inhibition of -15.2%.
With `N#C/C(=C/c1ccccc1OCc1ccc(F)cc1)c1ccc(C(=O)O)cc1` the inhibition was -6.7%.
`CC1CCCC(NC(=O)COC(=O)CCc2ccccc2)C1C` (centres undefined) showed an inhibition of -5.4%.
Compound `O=S(=O)(CCCc1ccccc1)c1ncn[nH]1` has an inhibition of -3%.
`COc1ccccc1N1CCN(C(=O)C2CCN(C(=O)c3cccc(Cl)c3)CC2)CC1` gave an inhibition of -6.5%.
`CSc1nc(-c2ccc(Cl)cc2)nn1C(=O)c1ccco1` was tested, and the inhibition was 77.2% (active).
Work on `O=C(c1ccccc1)N1CCN(C(=O)c2cccnc2)CC1` yielded an inhibition of -0.5%.
In the case of `COc1ccccc1CC(=O)Nc1ccc(S(=O)(=O)N2CCN(C)CC2)cc1`, the inhibition is reported as -10.4%.
`COc1cc(/C=N/n2c(-c3ccccc3)n[nH]c2=S)cc(OC)c1OC` showed an inhibition of -1.8%.
`O=S(=O)(CCc1ccncc1)C1Cc2cccc3cccc1c23` (centres undefined) showed an inhibition of -6.1%.
With `Cc1ccc(C(=O)c2no[n+]([O-])c2C(=O)c2ccc(C)cc2)cc1` the inhibition was -5.8%.
Work on `N#CC(C(=O)NC1CCCCC1)=C1CCCCCC1` yielded an inhibition of 2.1%.
`CC/C(=N\O)c1c(O)c2c(n(-c3ccccc3)c1=O)CCCC2` was tested, and the inhibition was 3.9%.
In the case of `O=[N+]([O-])c1cc(Br)cc(/C=N/n2cnnc2)c1O`, the inhibition is reported as 76.8% (active).
Work on `O=C(NCc1ccc(F)cc1)c1c2c(nc3ccccc13)CCC2` yielded an inhibition of 3.5%.
Compound `O=C(Cc1cccs1)N1CCN(c2ccc(F)cc2)CC1` has an inhibition of -8.1%.
With `COCCN(C(=O)c1csnn1)C(C(=O)NC1CCCCC1)c1ccc(C)cc1` (centres undefined) the inhibition was -9.2%.
For `CCOC(=O)C(C(C)C)C(N)Cc1ccc(F)cc1` (centres undefined), the inhibition was -7.7%.
In the case of `CCOC(=O)CC1(NC(=O)c2cc(COc3ccc(F)c(F)c3)on2)CCCCC1`, the inhibition is reported as -5.7%.
Work on `COc1ccc(N(CC(=O)NCCSC(C)(C)C)S(C)(=O)=O)c(OC)c1` yielded an inhibition of -6.6%.
`CC1=NN(C(=O)Cn2ccc([N+](=O)[O-])n2)C(O)(C(F)(F)F)C1` (centres undefined) gave an inhibition of -3.6%.
With `COc1cccc(NS(=O)(=O)c2ccc3c(c2)C2C=CCC2C(c2ccc(C(=O)O)cc2)N3)c1` (centres undefined) the inhibition was 16.1%.
For `Cc1cc2ncc(Cl)nc2cc1C`, the inhibition was 59.3% (active).
`CCc1cccc(NC(=O)C2CCCN(c3ncnc4c3nc3n4CCCCC3)C2)c1` (centres undefined) gave an inhibition of -6.4%.
In the case of `C=CCN(CC=C)C(=S)NC(=O)/C=C/c1ccc(C)cc1`, the inhibition is reported as 65.4% (active).
Work on `COc1cc(OC)cc(C(=O)NCCN2C(=O)S/C(=C\c3cccs3)C2=O)c1` yielded an inhibition of 0.8%.
Compound `COc1ccc(C(=O)Nc2cccc(C(=O)N3CCCC3)c2)cc1` has an inhibition of -7.1%.
Work on `COc1ccc(-c2cc(C)no2)cc1S(=O)(=O)N1CCN(c2ccccn2)CC1` yielded an inhibition of -10.6%.
Compound `CSc1nc2ccc(NS(=O)(=O)c3ccc(Cl)s3)cc2s1` has an inhibition of 1.1%.
In the case of `Cc1c(Cl)cccc1NC(=S)N=Nc1c(O)n(CN2CCOCC2)c2ccccc12`, the inhibition is reported as -0.8%.
For `OCCOCCn1c(-c2ccccc2)nc(=S)c2c1CCCC2`, the inhibition was -2.3%.
With `Cn1nc(-c2ccccn2)nc2c(=O)n(C)c(=O)nc1-2` the inhibition was 73.5% (active).
For `CCN(CCCNC(=O)COc1cc(=O)n(CC)c2ccccc12)Cc1ccccc1`, the inhibition was 6.1%.
In the case of `C=CCN(CC=C)C(=S)NC(=O)/C=C/c1ccccc1`, the inhibition is reported as 2.6%.
In the case of `Cc1cc(N2CCOCC2)nc(SCc2ccc(Cl)cc2Cl)n1`, the inhibition is reported as -4.6%.
With `CC(O)CNc1nc2c(c(=O)n(Cc3ccc(Cl)c(Cl)c3)c(=O)n2C)n1C` (centres undefined) the inhibition was -3.6%.
For `Cc1ccc(OCC(O)CNS(=O)(=O)c2ccccc2C(=O)O)cc1` (centres undefined), the inhibition was -4.9%.
Work on `N#C/C(=C\c1ccc(OCc2ccc(F)cc2)cc1)C(=O)Nc1cccc(C(=O)O)c1` yielded an inhibition of 5.5%.
For `Cc1ccccc1Cn1cc(NC(=O)c2cc(-c3ccco3)on2)cn1`, the inhibition was -0.1%.
With `O=C(c1cc2cc(F)ccc2[nH]1)N1CCN(C(=O)c2ccco2)CC1` the inhibition was 95.1% (active).
Work on `Cc1cccc(NC(=O)c2ccc(OC3CSC3)cc2)c1` yielded an inhibition of -5%.
In the case of `Cc1cc(NC(=O)COC(=O)COc2ccc(Cl)cc2C)c([N+](=O)[O-])cc1C`, the inhibition is reported as 5.9%.
For `COc1cccc(/C=N/NC(=O)c2ccc([N+](=O)[O-])cc2Cl)c1O`, the inhibition was 9%.
`Cn1c(=O)c2ncn(CC(=O)N/N=C/c3ccco3)c2n(C)c1=O` showed an inhibition of -9.9%.
In the case of `CC(=O)N1CCN(c2ccc(NC(=O)c3ccc(OCc4ccccc4)cc3)cc2)CC1`, the inhibition is reported as -3.8%.
For `NC(=O)c1nc(-c2cccs2)nc2c1[nH]c(=O)n2-c1ccc(F)cc1`, the inhibition was -3.8%.
`CCC(C)NCCOCCOc1ccc(Cl)cc1Br` (centres undefined) gave an inhibition of -3.3%.
`COCCn1c(=N)c(S(=O)(=O)c2ccc(F)cc2)cc2c(=O)n3ccccc3nc21` was tested, and the inhibition was -34.1%.
`O=C(O)CCN1C(=O)/C(=C/c2ccc(-c3nc4ccccc4s3)o2)SC1=S` gave an inhibition of 14.6%.
`CC(=O)N(C)c1ccc(NC(=S)Nc2cccc3ccccc23)cc1` showed an inhibition of -2.8%.
In the case of `Cc1c(N=Cc2cc(Br)cc(Br)c2O)cccc1C(=O)O`, the inhibition is reported as -7.4%.
`CCc1nnc(NS(=O)(=O)c2ccc(NC(=O)c3cc4ccccc4oc3=O)cc2)s1` was tested, and the inhibition was 1.9%.
`CC1Cc2ccccc2N1C(=O)CCn1c(=O)oc2ccccc21` (centres undefined) showed an inhibition of 5.2%.
`CCOC(=O)c1c(-c2ccc(C)cc2)csc1NC(=O)c1cccc(N2C(=O)CCC2=O)c1` showed an inhibition of 1%.
For `Cc1cc([N+](=O)[O-])ccc1N1C(=O)c2ccc(C(=O)Nc3ccccc3C(=O)O)cc2C1=O`, the inhibition was -5.4%.
`OC(COC(c1ccccc1)c1ccccc1)CN1CCOCC1` (centres undefined) was tested, and the inhibition was 1.2%.
For `CCOc1ccc(C2C(C#N)=C(N)Oc3cc(C)n(CCN4CCOCC4)c(=O)c32)cc1OCC` (centres undefined), the inhibition was 61.4% (active).
`CS(=O)(=O)N(CC(=O)N1CCN(c2cccc(Cl)c2)CC1)c1cccc(F)c1` was tested, and the inhibition was 4.5%.
`COc1ccc(/C=N/NC(=O)COc2ccc3ccccc3c2)c(C(=O)O)c1OC` showed an inhibition of -2.9%.
`Cc1[nH]c2ccccc2c1N=Nc1c(C)n(C)n(-c2ccccc2)c1=O` was tested, and the inhibition was 94.5% (active).
In the case of `COC(=O)N/N=C(\C)c1ccccc1OC(F)F`, the inhibition is reported as -1.7%.
Compound `O=C(O)c1cccc(NC(=O)c2ccc3c(c2)C(=O)N(c2cccc([N+](=O)[O-])c2)C3=O)c1` has an inhibition of -2%.
Work on `COc1ccc(OC(C)C(=O)N2CCC(C)CC2)cc1` (centres undefined) yielded an inhibition of -5.6%.
Compound `O=C(O)CCCNc1cc(N2CCN(C(=O)c3ccco3)CC2)c2noc3c2c1C(=O)c1ccccc1-3` has an inhibition of 2.4%.
`C=CCSc1nc2sc(-c3ccccc3)cc2c(=O)n1N` was tested, and the inhibition was -7.2%.
With `CC1=NN(C(=O)c2ccc(Cn3ccc([N+](=O)[O-])n3)cc2)C(O)(C(F)(F)F)C1` (centres undefined) the inhibition was 63.4% (active).
Work on `Nc1ccc2nc3c(=O)n(C4CCCCC4)c(=O)[nH]c3nc2c1` yielded an inhibition of 4.7%.
For `CCCN1C(=O)COc2ccc(C(=O)c3ccccc3C(=O)O)cc21`, the inhibition was -4.6%.
In the case of `CCN(CC)S(=O)(=O)c1ccc(N2CCOCC2)c(NC(=O)Cc2cccc3ccccc23)c1`, the inhibition is reported as -0.8%.
In the case of `CC(C)(C)c1ccc(C2(C)NC(=O)N(CC(=O)NCc3cccs3)C2=O)cc1` (centres undefined), the inhibition is reported as -8.4%.
For `CCCC(=O)NCCc1cc2ccc(C)c(C)c2[nH]c1=O`, the inhibition was 67.2% (active).
`COc1cccc2c1NC(C(=O)O)C1CC=CC21` (centres undefined) gave an inhibition of 1.7%.
For `c1ccc(-c2nc(-c3ccccn3)nc(-c3ccccn3)n2)nc1`, the inhibition was -4%.
With `COC(=O)c1[nH]c2ccccc2c1NC(=O)c1ccccc1F` the inhibition was -5.7%.
With `COc1ccccc1N1CCN(C(=O)C2CCN(C(=O)c3ccccc3C)CC2)CC1` the inhibition was -10.9%.
For `CC(C)C(OC(=O)c1cc2occc2n1C)C(=O)NCc1ccc2c(c1)OCO2` (centres undefined), the inhibition was 3.8%.
Compound `CCCCN(C)CCC(=O)Nc1ccc2c(c1)CCC2` has an inhibition of -2.9%.
For `Cc1cccc(-n2cc(CN3CCN(C(=O)c4ncn[nH]4)CC3)c(-c3cccc(F)c3)n2)c1`, the inhibition was 56.5% (active).
`COc1ccc(/C=N\NC(=O)COc2ccccc2)c(C(=O)O)c1OC` showed an inhibition of 2.3%.
Compound `O=C(NNc1c(Cl)cccc1Cl)c1cccs1` has an inhibition of -4.8%.
With `COc1cc(/C=C2\SC(=O)N(CC(=O)Nc3cccc(C)c3)C2=O)cc([N+](=O)[O-])c1O` the inhibition was 4.5%.
For `COc1cc(/C=C2\SC(=O)N(c3ccc(Cl)cc3)C2=O)cc([N+](=O)[O-])c1O`, the inhibition was 91.6% (active).
With `O=C(NNC(=O)c1cccc(Br)c1)C(=O)N1CCCCC1` the inhibition was 60% (active).
`Nc1ccc2nc3c(=O)[nH]c(=S)[nH]c3nc2c1` was tested, and the inhibition was 58.3% (active).
`CCCCCOc1ccc(CN2CCOCC2)cc1Cl` was tested, and the inhibition was 50.2% (active).
Compound `N#C/C(=C/c1ccc(OCc2ccc(C(=O)O)cc2)cc1)C(=O)Nc1ccccc1` has an inhibition of -4.6%.
`Cc1ccc(-c2csc(=S)[nH]2)cc1` was tested, and the inhibition was -4%.
With `COC(=O)C1=NN(C(=O)c2cccc(Cl)c2)C(O)(C(C)(C)C)C1` (centres undefined) the inhibition was 65.7% (active).
In the case of `Cc1ccc2nsnc2c1NC(=O)CCl`, the inhibition is reported as -1.6%.
Work on `CCOC(=O)NC(=O)C(=CNc1cccc(C)c1)C(=O)NC(=O)OCC` yielded an inhibition of -4.7%.
For `CCCN1C(=O)C(O)(CC(=O)c2ccc3c(c2)OCCO3)c2ccccc21` (centres undefined), the inhibition was 3.1%.
Work on `CC(=O)/C=C(\C)NCCNc1c(F)c(F)c(CO)c(F)c1F` yielded an inhibition of -3.3%.
`CCc1nc2cc([N+](=O)[O-])c([N+](=O)[O-])cc2[nH]1` was tested, and the inhibition was 54.4% (active).
